IDE exosite inh: exo-site inhibitors of human IDE, primary screen, biochemical, fluorescence anisotropy, probe displacement. z-score at 20 µM. hit rate 6.3% among 17,000. Insulin-degrading enzyme (Homo sapiens), P14735. purified IDE, FL-6b probe fluorescence polarization; hits give low values;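 active means z-score of -3 or lower, meaning strong loss of probe binding signal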;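 further: His-tagged human IDE residues 42-1019 made in E. coli with 30 nM FL-6b probe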
Target sequence (P14735 42-1019 limits assumed): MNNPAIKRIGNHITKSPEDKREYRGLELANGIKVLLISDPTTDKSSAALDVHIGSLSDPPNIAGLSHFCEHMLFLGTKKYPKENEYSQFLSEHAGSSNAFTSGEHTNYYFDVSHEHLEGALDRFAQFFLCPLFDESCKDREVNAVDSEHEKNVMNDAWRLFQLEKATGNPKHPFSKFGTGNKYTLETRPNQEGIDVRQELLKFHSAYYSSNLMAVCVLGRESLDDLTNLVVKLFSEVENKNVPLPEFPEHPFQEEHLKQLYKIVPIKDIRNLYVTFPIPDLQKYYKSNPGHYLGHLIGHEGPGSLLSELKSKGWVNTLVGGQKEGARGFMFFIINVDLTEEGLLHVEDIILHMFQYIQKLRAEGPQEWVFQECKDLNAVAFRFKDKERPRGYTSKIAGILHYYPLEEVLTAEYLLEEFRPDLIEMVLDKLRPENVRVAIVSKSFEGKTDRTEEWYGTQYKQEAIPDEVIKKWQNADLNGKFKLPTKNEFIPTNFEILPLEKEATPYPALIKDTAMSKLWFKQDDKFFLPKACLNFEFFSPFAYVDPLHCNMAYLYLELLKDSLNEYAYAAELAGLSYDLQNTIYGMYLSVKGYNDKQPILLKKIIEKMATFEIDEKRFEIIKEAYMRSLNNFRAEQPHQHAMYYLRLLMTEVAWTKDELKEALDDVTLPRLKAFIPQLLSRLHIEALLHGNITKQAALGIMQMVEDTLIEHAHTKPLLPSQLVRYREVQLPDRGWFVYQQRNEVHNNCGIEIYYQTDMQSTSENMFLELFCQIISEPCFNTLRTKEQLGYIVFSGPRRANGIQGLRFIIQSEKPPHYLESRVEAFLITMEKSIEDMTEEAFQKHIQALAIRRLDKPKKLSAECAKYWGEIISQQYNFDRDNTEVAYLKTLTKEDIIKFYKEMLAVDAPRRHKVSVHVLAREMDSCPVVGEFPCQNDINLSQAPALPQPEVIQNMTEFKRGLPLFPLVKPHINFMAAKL
Each line names hits and unclear results; the compound was inactive in the other large screens. Many of the other results were omitted from the sample, so hits are more common in it than they were.

CO[C@H](CN(C)C(=O)c1cc(Cl)cc(Cl)c1)[C@@H](C)CN(C(=O)Nc1ccc(F)cc1)[C@@H](C)CO	none
COc1ccc(C#Cc2ccc([C@H]3[C@@H](CO)N4C(=O)CN(C(=O)NC(C)C)C[C@H]34)cc2)cc1	none
N#C[C@@H]1[C@@H](c2ccc(C#Cc3ccccc3F)cc2)[C@H](CO)N1C(=O)C1CC1	none
CCCC#Cc1ccc([C@@H]2[C@@H](CO)N3CCCCN(S(=O)(=O)CC)C[C@H]23)cc1	none
CN(C)CC#Cc1ccc([C@H]2[C@H]3CN(C(=O)c4ccc5c(c4)OCO5)CCCCN3[C@H]2CO)cc1	none
O=C1CN(S(=O)(=O)Cc2ccccc2)C[C@H]2[C@@H](c3ccc(C#Cc4ccccc4)cc3)[C@H](CO)N12	none
Cc1cccc(-c2ccc([C@@H]3[C@@H](CO)N4C(=O)CN(C(=O)c5ccccc5)C[C@@H]34)cc2)c1	IDE exosite inh -5.2
CN(C)C(=O)c1ccc(-c2ccc([C@@H]3[C@H]4CN(C(=O)C5CCC5)CC(=O)N4[C@H]3CO)cc2)cc1	none
COc1ccccc1C#Cc1ccc([C@H]2[C@@H](C#N)N(C(=O)C3CC3)[C@H]2CO)cc1	IDE exosite inh -9
COc1ccc(C#Cc2ccc([C@@H]3[C@@H](CO)N4C(=O)CN(C(=O)C5CCOCC5)C[C@@H]34)cc2)cc1	none
COc1cccc(C#Cc2ccc([C@H]3[C@@H](CO)N(C(=O)C4CC4)[C@H]3C#N)cc2)c1	none
O=C(NC1CCCC1)N1CCCCN2[C@@H](CO)[C@@H](c3ccc(-c4ccccc4)cc3)[C@@H]2C1	IDE exosite inh -7
CCCC(=O)N1CCC2(CC1)CN(C(=O)Cc1ccccn1)[C@H](CO)c1[nH]c3cc(OC)ccc3c12	none
O=C(c1ccccc1)N1CC(=O)N2[C@H](CO)[C@@H](c3ccc(C#Cc4ccccc4)cc3)[C@H]2C1	none
COc1ccc(-c2ccc([C@H]3[C@H](CO)N4CCCCN(C(=O)NC(C)C)C[C@@H]34)cc2)cc1	IDE exosite inh -7.32
CCC(=O)N1CC(=O)N2[C@H](C1)[C@H](c1ccc(C#Cc3cccnc3)cc1)[C@@H]2CO	IDE exosite inh -3.03
COc1ccc2c3c([nH]c2c1)[C@H](CO)N(C(=O)Nc1ccc(F)cc1)CC31CCN(C(=O)Cc2ccncc2)CC1	none
O=C(Nc1ccccc1F)N1CCCCN2[C@H](CO)[C@H](c3ccc(C#Cc4ccccc4)cc3)[C@H]2C1	none
O=C(NC1CCCC1)N1CCCCN2[C@H](CO)[C@@H](c3ccc(-c4cncnc4)cc3)[C@H]2C1	none
O=C(NC1CCCCC1)N1CC(=O)N2[C@@H](CO)[C@H](c3ccc(-c4cccc(F)c4)cc3)[C@@H]2C1	none
C/C=C/c1ccc([C@H]2[C@@H](CO)N3CCCCN(C(=O)Nc4cc(F)ccc4F)C[C@@H]23)cc1	none
COc1ccccc1CN1C[C@@H]2N[C@H](C1)C2c1ccc(-c2ccc(C(=O)N(C)C)cc2)cc1 (some centres undefined)	none
O=C(c1ccc2c(c1)OCO2)N1CC(=O)N2[C@H](CO)[C@@H](c3ccc(C#Cc4ccccc4)cc3)[C@H]2C1	none
N#C[C@H]1[C@@H](c2ccccc2C2=CCCCC2)[C@@H](CO)N1C(=O)Nc1ccccc1F	none
O=C(c1ccc(F)cc1)N1CC(=O)N2[C@@H](CO)[C@@H](c3ccc(C4=CCCC4)cc3)[C@@H]2C1	none
CC(=O)NC[C@H]1[C@H](c2ccc(-c3ccccc3F)cc2)[C@@H](CO)N1C(=O)C1CC1	none
Cc1noc(C)c1NC(=O)N1C[C@@H](O)COC[C@@H]2O[C@@H](CC(=O)N3CCc4ccccc4C3)CC[C@H]21	none
O=C(C[C@@H]1C[C@@H]2c3cc(NC(=O)C4CCC4)ccc3O[C@@H]2[C@H](CO)O1)NC1CCCC1	none
C[C@@H]1CCCCO[C@@H](CN(C)S(=O)(=O)c2ccccc2)[C@@H](C)CN([C@@H](C)CO)C(=O)c2cc(NC(=O)Nc3ccc4c(c3)OCO4)ccc2O1	none
N#Cc1cccc(-c2ccc(C3[C@H]4CNC[C@@H]3N4C(=O)Nc3cccc(F)c3)cc2)c1 (some centres undefined)	none
CC(C)C#Cc1ccc([C@@H]2[C@H](CO)N3CCCCN(CC4CC4)C[C@@H]23)cc1	none
N#C[C@H]1[C@H](c2ccc(-c3ccccc3F)cc2)[C@@H](CO)N1C(=O)C1CCC1	none
O=C(NC1CCCCC1)N1CC(=O)N2[C@H](CO)[C@@H](c3ccc(-c4cccc(F)c4)cc3)[C@@H]2C1	IDE exosite inh -13
OC[C@H]1[C@H](c2ccc(Br)cc2)[C@H]2CN(Cc3ccccn3)CCCCN21	none
CC(C)NC(=O)N1[C@@H]2CNC[C@H]1C2c1ccc(-c2ccc(C#N)cc2)cc1 (some centres undefined)	none
O=C(Nc1ccccc1)N1CCCCN2[C@H](CO)[C@@H](c3ccc(-c4ccccc4)cc3)[C@@H]2C1	none
COc1ccc(NC(=O)N2CC(=O)N3[C@H](C2)[C@H](c2ccc(-c4ccccc4)cc2)[C@@H]3CO)cc1	none
N#C[C@@H]1[C@H](c2ccccc2C2=CCCC2)[C@@H](CO)N1C(=O)C1CCCC1	none
CCS(=O)(=O)N1CCCCN2[C@@H](CO)[C@H](c3ccc(C#Cc4ccccc4OC)cc3)[C@@H]2C1	IDE exosite inh -5.9
O=C(c1cccc(F)c1)N1CC(=O)N2[C@H](CO)[C@H](c3ccc(-c4cccnc4)cc3)[C@@H]2C1	none
O=C(C1CCCCC1)N1CC(=O)N2[C@H](C1)[C@H](c1ccc(C#Cc3cccc(F)c3)cc1)[C@@H]2CO	none
